Source: PubChem BioAssay (The Scripps Research Institute Molecular Screening Center)
TEAD-YAP block = TEAD-YAP interaction inhibition | HEK-TIYL cells, TEAD-Gal4/YAP UAS-luciferase luminescence | inhibition, % at 9.12 µM | actives 1.4% (n = 640,000); in the data active means inhibition above about 32%;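 further: 0% = median of test compound wells and 100% = reference inhibitor wells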
MITF primary = human MITF inhibition, primary screen. O75030. AlphaScreen MITF homodimerization, bead proximity signal. inhibition, % at 2.6 µM. actives 0.91% (n = 650,000); in the data active means inhibition above about 50%;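 further: 0% = vehicle wells with protein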
GPR151 activ = activates the human receptor GPR151; PathHunter beta-arrestin GPR151 cells, luminescence; activation, % at 11.2 µM; AID 1508602; Q8TDV0; actives 1% (n = 650,000); in the data active means activation above about 4.9%;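 further: 0% = median of compound wells and 100% = cells with positive control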
Target sequence (Q8TDV0 whole entry, looked up): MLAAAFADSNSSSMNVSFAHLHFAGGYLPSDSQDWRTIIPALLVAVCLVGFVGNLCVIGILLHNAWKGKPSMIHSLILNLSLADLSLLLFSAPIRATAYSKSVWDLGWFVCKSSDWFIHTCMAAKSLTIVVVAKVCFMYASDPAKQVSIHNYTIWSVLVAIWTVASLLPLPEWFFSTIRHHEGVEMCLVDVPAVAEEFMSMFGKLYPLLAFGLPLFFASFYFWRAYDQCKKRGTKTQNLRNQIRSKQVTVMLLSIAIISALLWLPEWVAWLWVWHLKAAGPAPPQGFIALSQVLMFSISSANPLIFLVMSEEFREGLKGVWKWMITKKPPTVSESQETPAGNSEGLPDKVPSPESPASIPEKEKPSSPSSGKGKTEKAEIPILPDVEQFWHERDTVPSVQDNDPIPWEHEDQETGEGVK
FBW7 activator = activators of human E3 ligase FBW7; AlphaScreen FBW7–phospho-cyclin E peptide binding, activator screen; normalized activity (activation), % at 26.1 µM; actives 0.13% (n = 650,000); AID 1259310; in the data active means normalized activity above about 1.9%;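 further: purified mutant Fbw7 with reduced substrate affinity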
Numbers without * were called inactive; ! = not confirmed by another sample. Compounds with a hit are over-represented: about 3.5% of the library has one in this group of screens.

SMILES	TEAD-YAP block	MITF primary	GPR151 activ	FBW7 activator
CC(=O)NCC1CCC2(CCN(Cc3ccc4ccccc4c3)CC2)O1 (centres undefined)	-7.2	-5.4	-0.3	-0.3
O=C(Nc1sc2c(c1C(=O)O)CCCC2)c1ccccc1F	51.7*	9.9	-5.9	0.2
CC(C)(C)c1nc2scc(-c3ccc(Br)cc3)c2c(=O)o1	34.2*	9.4	0.3	0.2
CCN(CC)S(=O)(=O)c1ccc(Cl)c(C(=O)Oc2cccc(NC(=O)c3ccc(OC)cc3)c2)c1	67.3*	1.6	-1.8	0.0
COc1ccc(C=O)cc1OS(=O)(=O)c1ccc(Cl)cc1	24.8	4.5	-0.7	0.1
CNc1c(-c2nc(-c3ccc(OC)cc3)n[nH]2)nnn1Cc1ccccc1Cl	46.3*	13.0	1.3	-0.1
CC(C)CCN1C(=O)CCc2cc(NC(=O)NCc3ccc(F)cc3)ccc21	2.9	-0.1	1.3	0.1
CS(=O)(=O)N(CC(=O)Nc1ccc(F)cc1)c1ccc(I)cc1	-1.8	11.8	0.4	-0.2
CCC1=Nc2cc(C(=O)NCC(OC)OC)ccc2Sc2ccccc21	36.3*	5.5	-0.3	-0.2
CCC(C)C(=O)N1CCCC(c2nc(-c3cccc(OC)c3)no2)C1 (centres undefined)	61.4*	-4.3	-1.5	-0.1
CCOCc1cc(CN2CCCCC2)c(O)c2ncccc12	27.0	103.2*	-1.3	-1.2
O=CN1CCN(Cc2ccc(Cl)cc2)CC1	11.7	50.0	0.8	0.0
Cc1cc(/C=C\c2nc(O)c([N+](=O)[O-])c(=O)[nH]2)c(C)n1-c1ccc(C(=O)O)cc1	9.7	62.8*	0.4	-0.4
COc1cncc(-c2cnn3ccc(Nc4ccccc4)nc23)c1	3.9	2.2	0.6	-0.5
CC(=O)N1CCc2c(sc(NC(=O)c3ccccc3C)c2C#N)C1	50.5*	-3.2	2.4	0.0
C=CCOC(=O)C1=C(C)NC2=C(C(=O)CCC2)C1c1cc(OC)c(OC)cc1[N+](=O)[O-] (centres undefined)	31.9*	10.5	1.6	-0.6
C=CCn1c(-c2ccccc2)cnc1SCC(=O)Nc1ccccc1	23.2	15.3	0.5	-0.5
CCCNc1ccc2ncc(-c3cccc(O)c3)n2n1	0.1	-15.1	-0.8	-0.1
O=C(N/N=C/c1ccc(O)c(I)c1)c1ccc2c(c1)OCCO2	-15.0	-11.8	0.8	-0.1
COc1ccc2oc(-c3cccs3)cc(=O)c2c1	42.5*	3.0	-6.1	-0.1
O=C(CSc1nnc(-c2cccnc2)s1)Nc1ccnc2ccccc12	47.8*	-10.8	-0.5	-0.4
COc1cccc(C(=O)Nc2ccc(OC(C)C)cc2)c1	74.8*	7.8	-9.6	-0.1
O=C(O)c1ccccc1-c1cc(C(=O)O)c2cc(Br)ccc2n1	11.3	1.1	-0.7	-0.1
CN(C)c1ccc(C2C(=O)N(C3CCCCC3)CC(=O)N2Cc2cccs2)cc1 (centres undefined)	30.2	-0.3	1.4	-0.2
Cc1sc(NC(=O)CC(c2ccccc2)c2ccccc2)c(C(N)=O)c1C	40.2*	1.2	3.4	0.0
SMILES	TEAD-YAP block	MITF primary	GPR151 activ	FBW7 activator
Cc1ccc(NC(=O)C2C3C=CC4(O3)C2C(=O)N(CCC(C)C)C4C(=O)NC2CCCC(C)C2C)cc1Cl (centres undefined)	11.6	0.4	1.1	0.0
O=C(N/N=C/c1ccc([N+](=O)[O-])cc1)C(=O)N/N=C/c1ccc([N+](=O)[O-])cc1	3.6	-13.6	3.7	0.2
Cc1ccccc1NC(=O)c1sc2nc3c(cc2c1N)C(=O)CCC3	39.0*	2.1	1.5	0.0
O=C(CSc1ccc(-c2cccnc2)nn1)N1CCOCC1	-2.0	-2.6	0.5	-0.2
COc1ccc(NC(=O)COc2cc(C)ccc2C(C)C)c(OC)c1	2.6	0.7	-1.5	-0.1
COC(=O)C(NS(=O)(=O)c1ccc([N+](=O)[O-])cc1)C(C)C (centres undefined)	1.5	-0.1	-0.1	-0.1
COc1ccc(C2CC(=O)C3=C(C2)NC(C)=C(C(=O)OC(C)C)C3c2cccc(Cl)c2)cc1OC (centres undefined)	45.9*	4.7	0.4	0.6
O=C1c2ccccc2C(=O)c2c(NCCCN(CCO)CCO)cccc21	41.0*	15.3	0.6	-0.6
O=C(NNC1CC(=O)N(c2ccc(Br)cc2)C1=O)c1cccc([N+](=O)[O-])c1 (centres undefined)	-0.8	6.4	1.0	0.1
COc1ccc2c(=O)c(-c3ccc(O)cc3)coc2c1	80.8*	-7.4	-2.0	-0.1
COc1ccccc1OCc1nc2ccc(-c3cn[nH]c3)cc2c(=O)[nH]1	-4.3	18.7	-0.2	-0.2
Cc1c(C(=O)OCC(C)C)[nH]c2c1C(=O)CCC2	-34.8	1.9	0.0	0.1
